Measurements from the supplement of paper PMC9135407.
Counter-ions that a name gives are not always drawn. In all, about 5,800 compounds went through this assay and about 620 (11%) showed activity.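 The calls were made as follows: active = score above a cut-off or among the top three wells of a plate; in these data no inactive exceeds 0.85.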 Shown is part of a subset that was picked to be rich in actives.

Test system: primary human hepatic stellate cells (donor 1)
Assay: scaled lipid accumulation score (0 = DMSO-like, 1 = nortriptyline-like); higher = stronger HSC inactivation (lipid re-accumulation), active = hit call of the paper
Details: 48 h
[1] = library stock concentration: 2 mM
[2] = library stock concentration: 3.33 mM
[3] = library stock concentration: 1 mM
[4] = library stock concentration: 10 mM
[5] = library stock concentration: 80 uM
[6] = library stock concentration: 400 uM

For `C[C@@H](O)[C@@H]1NC(=O)[C@H](CCCCN)NC(=O)[C@@H](Cc2c[nH]c3ccccc23)NC(=O)[C@H](Cc2ccccc2)NC(=O)[C@@H](NC(=O)[C@H](N)Cc2ccccc2)CSSC[C@@H](C(=O)N[C@H](CO)[C@@H](C)O)NC1=O` [Octreotide], the “scaled lipid accumulation score” value [1] was 0.006 (inactive).

`CC(=O)O/N=C1/C(c2c(O)[nH]c3cc(Br)ccc23)=Nc2ccccc21` [GSK-3 Inhibitor X] was tested, and the “scaled lipid accumulation score” value [2] was ≤ 0 (inactive).

`O=C1C[C@@H]2[C@@H](CC[C@@H](O)CCc3ccccc3)[C@H](O)C[C@@H]2O1` [Latanoprost Lactone Diol] was tested, and the “scaled lipid accumulation score” value [3] was 0.003 (inactive).

In the case of `O=C(CCCCCCCCCCCCC1CCCC1)Nc1ccc(S(=O)(=O)c2ccc(NC(=O)CCCCCCCCCCCCC3CCCC3)cc2)cc1` [Chaulmosulfone], the “scaled lipid accumulation score” value [4] was ≤ -0.027 (inactive).

For `COc1cc2c(Oc3ccc4[nH]c(C)cc4c3F)ncnc2cc1OCCCN1CCCC1` [Cediranib (AZD2171)] [listing 1 of 2 here], the “scaled lipid accumulation score” value [2] was 1.1 (active).

For `COc1cc2c(Oc3ccc4[nH]c(C)cc4c3F)ncnc2cc1OCCCN1CCCC1` [Cediranib] [listing 1 of 2 here], the “scaled lipid accumulation score” value [1] was 1.06 (active).

For `Cc1cc2c(F)c(Oc3ncnn4cc(OC[C@@H](C)O)c(C)c34)ccc2[nH]1` [Brivanib], the “scaled lipid accumulation score” value [5] was ≤ -0.009 (inactive), the “scaled lipid accumulation score” value [6] was ≤ -0.009 (inactive) and the “scaled lipid accumulation score” value [1] was ≤ -0.009 (inactive). For the same compound, the “scaled lipid accumulation score” value [4] was ≤ -0.009 (inactive).

In the case of `COc1cc2c(Oc3ccc4[nH]c(C)cc4c3F)ncnc2cc1OCCCN1CCCC1` [Cediranib (AZD2171)] [listing 2 of 2 here], the “scaled lipid accumulation score” value [4] was 0.678 (inactive).

In the case of `Cc1cc2c(F)c(Oc3ncnn4cc(OC[C@@H](C)OC(=O)[C@H](C)N)c(C)c34)ccc2[nH]1`, the “scaled lipid accumulation score” value [2] was ≤ 0 (inactive) and the “scaled lipid accumulation score” value [4] was ≤ 0 (inactive).

For `COc1cc2c(Oc3ccc4[nH]c(C)cc4c3F)ncnc2cc1OCCCN1CCCC1` [Cediranib] [listing 2 of 2 here], the “scaled lipid accumulation score” value [5] was 0.077 (inactive), the “scaled lipid accumulation score” value [6] was 0.464 (inactive) and the “scaled lipid accumulation score” value [4] was 0.693 (inactive).

In the case of `Cc1cc2c(F)c(Oc3ncnn4cc(OC[C@@H](C)O)c(C)c34)ccc2[nH]1`, the “scaled lipid accumulation score” value [2] was 0.023 (inactive) and the “scaled lipid accumulation score” value [4] was ≤ 0 (inactive).

`CCCCCCCC/C=C\CCCCCC(=O)O` [cis-7-Hexadecenoic Acid] was tested, and the “scaled lipid accumulation score” value [3] was ≤ 0 (inactive).

`COC(=O)C(C)(N)Cc1ccc(O)cc1` (racemic) [alpha-Methyl-DL-tyrosine methyl ester hydrochloride] was tested, and the “scaled lipid accumulation score” value [4] was ≤ -0.019 (inactive).

With `CN1CCC(CNc2ccc3ncc(-c4cccc(OC(F)(F)F)c4)n3n2)CC1` [listing 1 of 2 here] the “scaled lipid accumulation score” value [1] was 1.4 (active).

For `CN1CCC(CNc2ccc3ncc(-c4cccc(OC(F)(F)F)c4)n3n2)CC1` [listing 2 of 2 here], the “scaled lipid accumulation score” value [5] was 0.117 (inactive), the “scaled lipid accumulation score” value [6] was 0.23 (inactive) and the “scaled lipid accumulation score” value [4] was 0.47 (inactive).

For `CN1CCC(CNc2ccc3ncc(-c4cccc(OC(F)(F)F)c4)n3n2)CC1` [SGI-1776 free base], the “scaled lipid accumulation score” value [2] was 0.774 (inactive) and the “scaled lipid accumulation score” value [4] was 0.181 (inactive).

For `CCCCC/C=C\C/C=C\C/C=C\C/C=C\CCCC(=O)NC[C@]1(C)CCC[C@]2(C)c3ccc(C(C)C)cc3CC[C@@H]12` [Arachidonic Acid Leelamide], the “scaled lipid accumulation score” value [3] was 0.002 (inactive).

In the case of `CCCCCCCCCCCCCCCC(=O)NC(CO)CO` [Palmitoyl Serinol], the “scaled lipid accumulation score” value [3] was 0.026 (inactive).

In the case of `O=C(Nc1ccncc1)Nc1c(Cl)cc(Cl)cc1Cl` [Rho Kinase Inhibitor II], the “scaled lipid accumulation score” value [2] was ≤ 0 (inactive).

With `Cc1cc(C)c(Nc2ccnc(Nc3ccc(C#N)cc3)n2)c(C)c1` [Dapivirine (TMC120)] [listing 1 of 2 here] the “scaled lipid accumulation score” value [4] was 1.08 (active).

With `Cc1cc(C)c(Nc2ccnc(Nc3ccc(C#N)cc3)n2)c(C)c1` [Dapivirine (TMC120)] [listing 2 of 2 here] the “scaled lipid accumulation score” value [2] was 0.243 (inactive).

`Cc1cc(/C=C/C#N)cc(C)c1Nc1ccnc(Nc2ccc(C#N)cc2)n1` [Rilpivirine] was tested, and the “scaled lipid accumulation score” value [2] was ≤ -0.009 (inactive) and the “scaled lipid accumulation score” value [4] was ≤ 0 (inactive).

For `Cc1ccccc1-c1cccc(N2CCC(N3CCN(C)C(C)C3)CC2)c1` (centres undefined), the “scaled lipid accumulation score” value [4] was 1.05 (active).

For `O=C(O)CCC/C=C\C[C@@H]1[C@@H](/C=C/[C@H](O)CCc2ccccc2)[C@H](O)C[C@@H]1O` [15(R)-17-phenyl trinor Prostaglandin F2.alpha.], the “scaled lipid accumulation score” value [3] was ≤ 0 (inactive).

For `CN(Cc1ccccc1)C(=O)[C@H](Cc1ccc2ccccc2c1)NC(=O)[C@@H]1CCCN1C(=O)Nc1ccccc1[N+](=O)[O-]`, the “scaled lipid accumulation score” value [4] was 0.005 (inactive).

In the case of `CNC(=O)[C@@H](Cc1ccccc1)N(C)C(=O)[C@@H](Cc1ccc2ccccc2c1)N(C)C(=O)/C=C/CC(C)(C)N.CNC(=O)[C@@H](Cc1ccccc1)N(C)C(=O)[C@@H](Cc1ccc2ccccc2c1)N(C)C(=O)/C=C/CC(C)(C)N.O=C(O)/C=C/C(=O)O` [Tabimorelin], the “scaled lipid accumulation score” value [4] was 1.3 (active).

With `CN(Cc1ccccc1)C(=O)[C@H](Cc1ccc2ccccc2c1)NC(=O)[C@@H]1C[C@@H](O)CN1C(=O)c1cn(C)c2ccccc12` the “scaled lipid accumulation score” value [4] was 0.019 (inactive).

For `CCCCCCCCCCCCC/C=C/[C@@H](O)[C@H](CO)NC(=O)CCCCCCCCCCCCCCC` [C16 Ceramide], the “scaled lipid accumulation score” value [3] was ≤ -0.021 (inactive).

`C[n+]1cc2c3c(ccc2c2ccc4cc5c(cc4c21)OCO5)OCO3` [Sanguinarine sulfate] was tested, and the “scaled lipid accumulation score” value (library stock concentration: 4.7 mM) was 0.693 (inactive) and the “scaled lipid accumulation score” value [4] was 0.287 (inactive).

With `C[n+]1cc2c3c(ccc2c2ccc4cc5c(cc4c21)OCO5)OCO3` [Sanguinarine chloride] the “scaled lipid accumulation score” value [4] was 0.196 (inactive).

`COc1ccc2cc3[n+](cc2c1OC)CCc1cc2c(cc1-3)OCO2` [Berberine chloride] was tested, and the “scaled lipid accumulation score” value was ≤ 0 (inactive) and the “scaled lipid accumulation score” value [4] was ≤ 0 (inactive).

`COc1ccc2cc3[n+](cc2c1OC)CCc1cc2c(cc1-3)OCO2` [Berberine HCl] was tested, and the “scaled lipid accumulation score” value [2] was ≤ 0 (inactive) and the “scaled lipid accumulation score” value [4] was ≤ 0 (inactive).

`C[n+]1cc2c3c(ccc2c2ccc4cc5c(cc4c21)OCO5)OCO3` [Sanguinarine] was tested, and the “scaled lipid accumulation score” value was 0.869 (active).

For `CC#CCC(C)C(=O)/C=C/[C@@H]1[C@H]2C/C(=C/CCCC(=O)O)C[C@H]2C[C@H]1O` (some centres undefined) [15-keto Iloprost], the “scaled lipid accumulation score” value [3] was ≤ 0 (inactive).

In the case of `CC(C)OC(=O)CCC/C=C\C[C@@H]1[C@@H](/C=C/C(=O)COc2cccc(C(F)(F)F)c2)[C@H](O)C[C@@H]1O` [15-keto Fluprostenol isopropyl ester], the “scaled lipid accumulation score” value [3] was ≤ 0 (inactive).
